About 83,000 compounds went through this panel and 20% of them were active in at least one assay; those are over-represented in the sample as a whole.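 Cell lines were cultured in 96-well plates, exposed to a single compound concentration, and assessed for percent growth 48 hours later.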 The source made the active and inactive calls. Rule for the calls: active = growth percent below 10; inactive = the rest.
System: MDA-MB-468 breast
Assay: NCI-60 one-dose screen, 48 h (100 = growth as untreated, 0 = no growth, -100 = all killed)
Details: 10 µM unless noted

Structure (SMILES) | growth
Cc1c2c(cc[n+]1Cc1ccccc1)c1ccc(OCc3ccccc3)cc1n2Cc1ccccc1 | -42.3% (active)
Cc1ccc(C(=Nc2ccccc2)N=P(c2ccccc2)(c2ccccc2)c2ccccc2)cc1 | -83% (active)
CN1CCN(Cc2ccc(NC(=O)c3ccc(C#Cc4c(N)ncc5ccc(F)cc45)cc3)cc2C(F)(F)F)CC1 | -73.6% (active)
CC(C)(C)OC(=O)N1CC(Cn2cc(C(F)(F)F)c3c(Cl)ncnc32)C1 | -46.8% (active)
C=C1c2nc3ccccc3n2C=C(c2ccc(Cl)cc2)N1Cc1ccccc1 | 59.1% (inactive)
NS(=O)(=O)c1ccc(CCNC(=O)/C=C/c2ccc(Cl)cc2)cc1 | 103% (inactive)
C=C(C)[C@@H]1C[C@@H]2Cc3cc(F)ccc3N1O2 | 104% (inactive)
Nc1c(C(=O)Nc2cccc3ccccc23)sc2nc3c(cc12)CCCCC3 | 37.1% (inactive)
CC(=O)c1ccc(Nc2nccc(-c3ccc4ccccc4c3)n2)cc1 | 76.8% (inactive)
O=C(/C=C\c1ccc2ccccc2n1)c1cc(Cl)ccc1O | 107% (inactive)
ClCC(Cl)[C@@H]1CC2C=CC1C2 (stereo not given in full) | 96% (inactive)
CC(C)(C)n1cc(-c2ccnc(NCCCNS(=O)(=O)c3ccccc3)c2)c(-c2cccc(O)c2)n1 | 9.54% (active)
CCCn1nc(C(=O)N2CCCCC2)c2c1CCC(N1CCC(c3ccncc3)CC1)C2 (stereo not given) | 104% (inactive)
CCCCCCCCCCCCCC1=NC(C)(C)CN1C(C)C | -61.4% (active)
Cc1ccc2c(n1)C(=O)C(Cl)=C(Nc1ccc(C(=O)OC(C)(C)C)cc1)C2=O | -50.3% [9.25 µM] (active)
CCN(CC)CCCC(C)Nc1ccnc2c(OC)cccc12 (stereo not given) | 117% (inactive)
Oc1ccc(Cl)cc1CNc1nc2ccccc2[nH]1 | 102% (inactive)
COc1cccc2c(=O)c3c(sc12)c(N1CCNCC1)nc1ccccc13 | 50.2% (inactive)
C=CCCCC(=O)CCC(=O)OCC1O[C@@H](O[C@@H]2C(O)[C@@H](OC(C)=O)C(C)O[C@H]2O[C@H](CC=C)CCCCC)C(O)[C@@H](OC(=O)/C(C)=C/C)[C@@H]1OC(=O)/C=C/c1ccccc1 (stereo not given in full) | -23.6% (active)
COc1ccc(C(=O)Nc2cccc(C3CCc4c(cc(OC)c(OC)c4OC)O3)c2)cc1 (stereo not given) | 12.4% (inactive)

Structure (SMILES) | growth
O=C(CN1C(=O)S/C(=C\C(Cl)=C\c2ccccc2)C1=O)NC1CCS(=O)(=O)C1 (stereo not given) | 8.17% (active)
COC(=O)/C=C/c1cc(OC(C)=O)c2c(c1)C(C(=O)OC)C(c1ccc(OC(C)=O)c(OC(C)=O)c1)O2 (stereo not given) | 35.8% (inactive)
COc1ccc2c(O)c(/C=C3\N=Nc4ncccc43)oc2c1C[C@@H]1CCNC[C@H]1F | -52.9% (active)
C(=C\c1c[nH]c2ccccc12)/c1ccc2ccccc2n1 | 68.5% (inactive)
COc1cc(C2CC(c3ccc(Nc4nc(NCCO)nc(Nc5ccc(Cl)cc5)n4)cc3)=Nc3c(N)nc(N)nc3N2)cc(OC)c1OC (stereo not given) | 58.6% (inactive)
COc1ccc(-c2nc3sccn3c2-c2ccnc(NCCNS(=O)(=O)c3ccc(C(F)(F)F)cc3)n2)cc1 | 30.2% (inactive)
Cc1ccc(NC(=O)N[C@@H](Cc2cc(F)cc(F)c2)C(=O)N[C@@H]2C(=O)N3CCC[C@H]3C(=O)N3CCCC[C@H]3C(=O)N[C@@H](C)C(=O)N3C[C@H](C)C[C@H]3C(=O)O[C@H]2C)cc1 | 5.99% (active)
COc1ccc(CN2C(=O)/C(=C\c3cc(OC)c(OC)c(OC)c3)c3cc(OC)ccc32)cc1 | 14% (inactive)
O=c1c2cc(F)ccc2sc2c(NCCCNCCO)nc3ccc(Cl)cc3c12 | 68.2% (inactive)
COc1cc(OC)c(/C=C/c2c3ccccc3cc[n+]2C)c(OC)c1 | -26.5% (active)
Cc1ccc(NS(=O)(=O)c2ccc(-c3cnc(C4CC4)o3)cc2)cc1 | -0.814% (active)
O=[N+]([O-])c1ccc(-c2cc3c(Nc4ccc(Sc5nc6ccccc6s5)c(Cl)c4)ncnc3s2)cc1 | 26.1% (inactive)
C[C@]12CCc3nc(Nc4ccccc4)sc3C1=CC[C@@H]1[C@@H]2CC[C@]2(C)/C(=N/NC(N)=S)CC[C@@H]12 | 14.9% (inactive)
Cc1oc2c(Cc3ccc(NC(=O)c4ccc(Cl)cc4)cc3)ncnc2c1C(=O)NO | 92.1% (inactive)
Oc1[nH]c2ccccc2c1/C=c1/ccc2c(c1)N=C(c1ccc(C(F)(F)F)cc1)N=2 | 43.6% (inactive)
CC(=O)Nc1ccc(C(=O)/C=C/c2ccc(N(C)C)cc2)cc1 | 95.6% (inactive)
C=C1C(=O)O[C@H]2[C@H]1CC/C(CNC(=O)/C=C/c1ccccc1)=C\CC[C@@]1(C)O[C@@H]21 | -30.2% (active)
COc1ccccc1/C=C1\COc2ccc(O)cc2C1=O | 68.7% (inactive)
O=C(Nc1ccncc1)C(=O)c1cn(S(=O)(=O)c2ccccc2F)c2ccccc12 | 16.4% (inactive)
CCCCCCNC(=O)Oc1ccc(/C(=C(\C)c2ccccc2)c2ccc(OCCN(CC)CC)cc2)cc1 | 74.9% (inactive)
